A short description of assay [1]: qHTS for Inhibitors of Plasmodium falciparum (CP250) proliferation (AID 504320; active = well fitted inhibition curve with a large enough effect; also: potency is read from the fitted curve at half-maximal effect). An outline of the steps: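 Erythrocytes infected with P. falciparum line (0.3% parasitemia, 2.5% hematocrit final) incubated with compounds 72 h at 37 °C, 5% CO2; SYBR Green lysis buffer added, fluorescence read next day. Normalized to 0.29 uM artemisinin and DMSO.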
(In general: Quantitative high-throughput screening tests each substance at several concentrations.)

For assay [2], the target named is Atrial natriuretic peptide receptor 1 (Homo sapiens) (UniProt P16066). Briefly: Natriuretic polypeptide receptor (hNpr1) antagonism - Pilot CMLD screen (AID 1347052).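 Also: HEK293 cells with hNpr1 stimulated by hNppA peptide at 0.1 nM; cGMP level read as GloSensor luciferase luminescence after agonist stimulation; series mostly up to about 9.2 µM.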

Records with an inconclusive call do not appear. A call without a number means that no potency is given here. Activity calls are given as the source filed them. Unless noted, calls follow the shape of the full dose curve.

Atrial natriuretic peptide receptor 1 (Homo sapiens), sequence (P16066 whole entry, looked up): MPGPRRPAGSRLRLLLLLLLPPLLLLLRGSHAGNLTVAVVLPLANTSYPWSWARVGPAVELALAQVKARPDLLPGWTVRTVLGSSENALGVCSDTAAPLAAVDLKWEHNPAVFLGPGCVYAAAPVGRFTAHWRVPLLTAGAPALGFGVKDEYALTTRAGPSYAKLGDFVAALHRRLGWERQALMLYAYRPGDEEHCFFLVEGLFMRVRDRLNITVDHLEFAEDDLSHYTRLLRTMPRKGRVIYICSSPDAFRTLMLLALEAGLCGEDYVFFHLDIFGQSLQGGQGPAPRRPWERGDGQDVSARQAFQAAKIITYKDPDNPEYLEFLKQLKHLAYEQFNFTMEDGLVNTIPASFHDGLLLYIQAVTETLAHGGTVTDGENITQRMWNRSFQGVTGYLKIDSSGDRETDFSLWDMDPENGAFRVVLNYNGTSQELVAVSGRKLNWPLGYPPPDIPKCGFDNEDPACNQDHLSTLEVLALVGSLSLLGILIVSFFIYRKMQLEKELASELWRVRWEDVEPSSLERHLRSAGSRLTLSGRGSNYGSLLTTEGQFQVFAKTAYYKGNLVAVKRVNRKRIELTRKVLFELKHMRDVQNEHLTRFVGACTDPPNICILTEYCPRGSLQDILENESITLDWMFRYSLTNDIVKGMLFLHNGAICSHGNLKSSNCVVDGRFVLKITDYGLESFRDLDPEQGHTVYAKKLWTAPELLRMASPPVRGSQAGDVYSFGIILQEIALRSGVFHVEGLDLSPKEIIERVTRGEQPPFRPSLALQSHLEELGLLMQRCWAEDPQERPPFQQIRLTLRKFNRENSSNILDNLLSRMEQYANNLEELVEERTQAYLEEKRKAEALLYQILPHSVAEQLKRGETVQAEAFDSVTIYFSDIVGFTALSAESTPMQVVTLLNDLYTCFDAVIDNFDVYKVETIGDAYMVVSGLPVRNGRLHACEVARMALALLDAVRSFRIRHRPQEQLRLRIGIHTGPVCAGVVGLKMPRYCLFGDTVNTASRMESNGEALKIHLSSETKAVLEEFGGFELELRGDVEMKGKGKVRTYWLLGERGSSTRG

For the compound `C[C@@H]1CC[C@H]2C(=O)N(CC3CCCCC3)C[C@H](O)CN2[C@@H]1c1ccc(Br)cc1`, the Potency result in assay [1] and in assay [2] was “inactive” each time.
For the compound `C[C@@H]1[C@@H](c2ccccc2)c2cc3ccccc3nc2-c2nc3ccccc3cc2[C@H]1C(=O)N1CCCC1`, the Potency result in assay [1] and in assay [2] was “inactive” throughout.
With `C[C@@H]1C=CCC(=O)N[C@@H](c2cccc(Br)c2)[C@H](C)C=CCC(=O)N[C@@H]1c1cccc(Br)c1`, the Potency entry in assay [1] and in assay [2] was “inactive” in each case.
Take `COc1cc2c(cc1OC)[C@@H]1O[C@](CCCCN3C(=O)c4ccccc4C3=O)(C2)Oc2c1c(=O)oc1ccc(F)cc21`: the Potency result in assay [1] and in assay [2] was “inactive” each time.
Take `Cc1cccc(C)c1Nc1oc(-c2ccccc2)nc1-c1ccccc1F`: the Potency entry in assay [1] and in assay [2] was “inactive” throughout.
`C=COC[C@H]1CN2[C@H](c3ccc(Br)cc3)[C@H](C)CC[C@H]2C(=O)O1`: the Potency in assay [1] was 1.9 µM (active). The Potency result in assay [2] is “inactive”.
With `C[C@H]1CC[C@H]2C(=O)N(Cc3cccc([N+](=O)[O-])c3)C[C@H](O)CN2[C@H]1c1cccc(Br)c1`, the Potency result in assay [1] and in assay [2] was “inactive” each time.

For the origin of these results see PubChem BioAssay (NCATS).
